{"source": "PubChem BioAssay (NCATS)", "note": "Inconclusive results are not listed. Values without a mark were called inactive. The source made the active and inactive calls. The call rests on the fitted dose curve; in most records, active means well fitted curve in the direction sought with a large enough effect; inconclusive means small, poorly fitted or top-dose-only effect, or another doubt; inactive means no such curve, though single readings can be large; an effect the other way counts as inactive or inconclusive. Wherever Potency is given: potency means the concentration at half of the fitted maximal effect.", "data": [{"assay": "NS1 protein of Zika virus - qHTS assay to identify small molecule inhibitors in human HEK 293 cells (AID 1347053);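 further: plate controls were infected untreated cells for no effect and uninfected cells for full effect; nearly all actives have a fitted effect of over 55% in size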", "conditions": "HEK293 ZIKV MR766 infection, NS1 TR-FRET, 24 h; series mostly up to 46.1 µM; activity change, negative = inhibition: at the top concentration", "source_text": "National Center for Advancing Translational Sciences [NCATS]\nJohns Hopkins University School of Medicine\nThe non-structural 1 (NS1) protein of zika virus is known to associate with the viral replication complex. This cell-based TR-FRET ZIKV NS-1 assay measures the increased NS-1 protein in human HEK 293 cells after a 24-hour Zika virus infection by a TR-FRET assay readout. A decrease in the Time-resolved fluorescence energy transfer (TR-FRET) signal in this assay by small molecule treatment indicates an inhibitory effect of the small molecule on the expression of Zika virus NS1 correlating with Zika virus replication.\nHEK 293 cells were cultured in EMEM (ATCC, Cat. # 30-2003) medium with 10% fetal bovine serum (GE healthcare Life Sciences, Cat. # SH30071.03), and 1% Pen/Strep (Gibco, Cat. # 15140-122). Cells were seeded in the assay plate and incubated at 37 C with 5% CO2 for 20 hours. Compounds were added to cells and incubated for one hour before addition of ZIKV MR766 strain solution to cells (MOI = 0.5). After an incubation at 37 C for 24 hours, the reagent mixture of TR-FRET ZIKV NS1 assay using two anti-ZIKV NS1 antibodies was added to assay plates. The TR-FRET signals in assay plates were measured using an Envision plate reader (PerkinElmer). Data were normalized by using the cell-containing wells without ZIKV as a negative control (0% NS-1) and wells containing ZIKV infected cells as a positive control (100% NS-1 level).", "units": {"activity change, negative = inhibition": "%"}, "values": [{"compound": "O=C(OCc1ccccc1)c1ccc(O)cc1", "activity change, negative = inhibition": 4.83}, {"compound": "O=C(O)CCC(=O)c1ccc(-c2ccccc2)cc1", "activity change, negative = inhibition": 1.76}, {"compound": "Nc1ccc(N=Nc2ccccc2)c(N)n1", "activity change, negative = inhibition": 2.54}, {"compound": "Oc1ccc(/C=C/c2cc(O)cc(O)c2)cc1", "outcome": "inactive"}, {"compound": "CC(=O)Oc1cccc2c1C(=O)c1c(OC(C)=O)cc(C(=O)O)cc1C2=O", "activity change, negative = inhibition": 3.56}]}, {"assay": "qHTS of pediatric cancer cell lines to identify multiple opportunities for drug repurposing: Primary screen for TC32 cells (AID 1347089); further: on the % scale 0 is the no-effect control and ±100 the full control effect; nearly all actives have a fitted effect of over 60% in size", "conditions": "TC32 Ewing sarcoma viability, CellTiter-Glo luminescence, 48 h; series mostly up to 45.8 µM; activity change, negative = cytotoxic: at the top concentration", "method_in_brief": "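A viability screen of TC32 cells was run over 48 h, with primary MIPE doses spanning 0.78 nM–46 µM and NPC doses 0.59 nM–46 µM. ATP luminescence (CellTiter-Glo) served as the read-out.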", "units": {"activity change, negative = cytotoxic": "%"}, "values": [{"compound": "O=C(OCc1ccccc1)c1ccc(O)cc1", "activity change, negative = cytotoxic": 2.68}, {"compound": "O=C(O)CCC(=O)c1ccc(-c2ccccc2)cc1", "activity change, negative = cytotoxic": 6.34}, {"compound": "Nc1ccc(N=Nc2ccccc2)c(N)n1", "activity change, negative = cytotoxic": 11.8}, {"compound": "Oc1ccc(/C=C/c2cc(O)cc(O)c2)cc1", "activity change, negative = cytotoxic": -5.25}, {"compound": "CC(=O)Oc1cccc2c1C(=O)c1c(OC(C)=O)cc(C(=O)O)cc1C2=O", "activity change, negative = cytotoxic": 7.32}]}, {"assay": "qHTS of pediatric cancer cell lines to identify multiple opportunities for drug repurposing: Primary screen for DAOY cells (AID 1347090); further: nearly all actives have a fitted effect of over 55% in size", "conditions": "DAOY medulloblastoma viability, CellTiter-Glo luminescence, 48 h; series mostly up to 46 µM; activity change, negative = cytotoxic: at the top concentration", "method_in_brief": "(§1)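 Eight- or eleven-point concentration series, 48 h treatment at 37 degrees C in growth media; readout CellTiter-Glo luminescence. Potency and efficacy were taken from the concentration-response curves.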", "units": {"activity change, negative = cytotoxic": "%"}, "values": [{"compound": "O=C(OCc1ccccc1)c1ccc(O)cc1", "activity change, negative = cytotoxic": 6.06}, {"compound": "O=C(O)CCC(=O)c1ccc(-c2ccccc2)cc1", "activity change, negative = cytotoxic": -2.07}, {"compound": "Nc1ccc(N=Nc2ccccc2)c(N)n1", "activity change, negative = cytotoxic": -1.6}, {"compound": "Oc1ccc(/C=C/c2cc(O)cc(O)c2)cc1", "activity change, negative = cytotoxic": -13.4}]}, {"assay": "qHTS of pediatric cancer cell lines to identify multiple opportunities for drug repurposing: Primary screen for SJ-GBM2 cells (AID 1347091)", "conditions": "SJ-GBM2 viability, CellTiter-Glo luminescence, 48 h; series mostly up to 46 µM; activity change, negative = cytotoxic: at the top concentration", "method_in_brief": "as §1", "units": {"activity change, negative = cytotoxic": "%"}, "values": [{"compound": "O=C(OCc1ccccc1)c1ccc(O)cc1", "activity change, negative = cytotoxic": 17.8}, {"compound": "O=C(O)CCC(=O)c1ccc(-c2ccccc2)cc1", "activity change, negative = cytotoxic": 20.5}, {"compound": "Nc1ccc(N=Nc2ccccc2)c(N)n1", "activity change, negative = cytotoxic": 5.48}, {"compound": "CC(=O)Oc1cccc2c1C(=O)c1c(OC(C)=O)cc(C(=O)O)cc1C2=O", "activity change, negative = cytotoxic": 18.2}]}, {"assay": "qHTS of pediatric cancer cell lines to identify multiple opportunities for drug repurposing: Primary screen for A673 cells (AID 1347092)", "conditions": "A673 Ewing sarcoma viability, CellTiter-Glo ATP luminescence, 48 h; series mostly up to 46 µM; activity change, negative = cytotoxic: at the top concentration", "method_in_brief": "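Titration-based qHTS on A673 cells: MIPE compounds spanned 11 points (0.78 nM to 46 µM final), NPC compounds 8 points (0.59 nM to 46 µM final). Viability after 48 h was measured by ATP luminescence.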", "units": {"activity change, negative = cytotoxic": "%"}, "values": [{"compound": "O=C(OCc1ccccc1)c1ccc(O)cc1", "activity change, negative = cytotoxic": -12}, {"compound": "O=C(O)CCC(=O)c1ccc(-c2ccccc2)cc1", "activity change, negative = cytotoxic": -2.59}, {"compound": "Nc1ccc(N=Nc2ccccc2)c(N)n1", "activity change, negative = cytotoxic": -17.9}, {"compound": "CC(=O)Oc1cccc2c1C(=O)c1c(OC(C)=O)cc(C(=O)O)cc1C2=O", "Potency": "21.1 µM (active)"}]}, {"assay": "qHTS of pediatric cancer cell lines to identify multiple opportunities for drug repurposing: Primary screen for SK-N-MC cells (AID 1347093)", "conditions": "SK-N-MC viability, CellTiter-Glo luminescence, 48 h; series mostly up to 46 µM; activity change, negative = cytotoxic: at the top concentration", "method_in_brief": "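Metabolically active cells were quantified by ATP-dependent luminescence (CellTiter-Glo, 15 min at room temperature) following 48 h treatment. Cells had been plated at 500-1,000 per well and settled for 5 h beforehand.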", "units": {"activity change, negative = cytotoxic": "%"}, "values": [{"compound": "O=C(OCc1ccccc1)c1ccc(O)cc1", "activity change, negative = cytotoxic": 42.8}, {"compound": "O=C(O)CCC(=O)c1ccc(-c2ccccc2)cc1", "activity change, negative = cytotoxic": -1.37}, {"compound": "Nc1ccc(N=Nc2ccccc2)c(N)n1", "activity change, negative = cytotoxic": 11.6}, {"compound": "Oc1ccc(/C=C/c2cc(O)cc(O)c2)cc1", "Potency": "15 µM (active)"}]}, {"assay": "qHTS of pediatric cancer cell lines to identify multiple opportunities for drug repurposing: Primary screen for BT-37 cells (AID 1347094)", "conditions": "BT-37 viability, CellTiter-Glo luminescence, 48 h; series mostly up to 57.3 µM; activity change, negative = cytotoxic: at the top concentration", "source_text": "Drug repurposing or repositioning has been offered as a strategy for drug development in oncology programs. This approach has special potential for childhood cancers and other rare or orphan diseases, where the expected return on new drug development has been a disincentive to pharmaceuticals. […] In this project we exploit the poly-pharmacology of drugs to discover new indications via phenotypic screening of a panel of 19 well-characterized cell lines derived from solid tumors seen in children and adolescents. The goal is to identify approved drugs with previously unrecognized anticancer properties that has the potential to reveal new mechanisms and biological processes involved in carcinogenesis or drug resistance. We employed a titration-based paradigm (quantitative high-throughput screening or qHTS), where all compounds were tested at multiple concentrations for their effect on cell viability. Concentration-response curves (CRCs) were derived directly from the primary screen, and both potency and efficacy values were used to identify compounds with robust bioactivity profiles. We screened the NIH Chemical Genomics Center (NCGC) Pharmaceutical Collection (NPC) and Mechanism Interrogation Plate (MIPE) small molecule collections of approved and investigational compounds against these cell lines; and measured metabolically active cells after 48 hours of compound treatment as a proxy for cell viability. […] Assay Submitter: Nathalia J. Martinez, National Center for Advancing Translational Sciences, National Institutes of Health, Rockville, MD, USA; email: natalia.martinez@nih.gov Shen, M et al. Quantitative high-throughput phenotypic screening of pediatric cancer cell lines identifies multiple opportunities for drug repurposing. Oncotarget 2017 Dec 19;9(4):4758-4772. PMID 29435139.\nThe cells were obtained from University of North Carolina (UNC), Pediatric Preclinical Testing Program (PPT), and Coriell Institute (CI). qHTS cell viability assay: Cells were assayed in growth media at a density of 500-1,000 cells/well. Five microliters of cells were dispensed into 1,536-well, white, solid-bottom, TC-treated plates (Greiner Bio One) using a multidrop dispenser and incubated at 37 degrees C, 5% CO2, under a humidified atmosphere for 5 hours. Twenty-three nanoliters of compounds and controls (neutral control DMSO or positive control bortezomib at final concentration of 2.3 µM) were subsequently transferred by Kalypsys pintool. For primary screens, the MIPE collection was tested at 11-point dilutions (final concentrations range from 0.78 nM to 46 µM) and the NPC collection at 8-point dilutions (final concentrations range from 0.59 nM to 46 µM). Compounds tested in follow-up screens were assayed at 11-point dilutions. Cells were incubated for 48 hours, followed by addition of 3 µL of CellTiter-Glo (Promega). After a 15 min incubation at room temperature, samples were analyzed for luminescence intensity using a ViewLux High-throughput CCD imager equipped with clear filters.", "units": {"activity change, negative = cytotoxic": "%"}, "values": [{"compound": "O=C(OCc1ccccc1)c1ccc(O)cc1", "activity change, negative = cytotoxic": -8.25}, {"compound": "O=C(O)CCC(=O)c1ccc(-c2ccccc2)cc1", "activity change, negative = cytotoxic": 15.5}, {"compound": "Nc1ccc(N=Nc2ccccc2)c(N)n1", "activity change, negative = cytotoxic": -10.1}, {"compound": "Oc1ccc(/C=C/c2cc(O)cc(O)c2)cc1", "Potency": "19.5 µM (active)"}, {"compound": "CC(=O)Oc1cccc2c1C(=O)c1c(OC(C)=O)cc(C(=O)O)cc1C2=O", "activity change, negative = cytotoxic": -17.2}]}, {"assay": "qHTS of pediatric cancer cell lines to identify multiple opportunities for drug repurposing: Primary screen for NB-EBc1 cells (AID 1347095)", "conditions": "NB-EBc1 neuroblastoma viability, CellTiter-Glo luminescence, 48 h; series mostly up to 46 µM; activity change, negative = cytotoxic: at the top concentration", "method_in_brief": "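Plated cells (500-1,000 per well, growth media) were allowed to settle for 5 hours, treated with compound dilutions for 48 hours, then lysed with CellTiter-Glo for 15 min at room temperature before luminescence reading.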", "units": {"activity change, negative = cytotoxic": "%"}, "values": [{"compound": "O=C(OCc1ccccc1)c1ccc(O)cc1", "activity change, negative = cytotoxic": 15.6}, {"compound": "O=C(O)CCC(=O)c1ccc(-c2ccccc2)cc1", "activity change, negative = cytotoxic": 18.6}, {"compound": "Nc1ccc(N=Nc2ccccc2)c(N)n1", "activity change, negative = cytotoxic": 32.5}, {"compound": "Oc1ccc(/C=C/c2cc(O)cc(O)c2)cc1", "activity change, negative = cytotoxic": -19.9}]}, {"assay": "qHTS of pediatric cancer cell lines to identify multiple opportunities for drug repurposing: Primary screen for U-2 OS cells (AID 1347096)", "conditions": "U-2 OS viability, CellTiter-Glo luminescence, 48 h; series mostly up to 46 µM; activity change, negative = cytotoxic: at the top concentration", "method_in_brief": "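Cells (500-1,000/well) in growth media were settled 5 h at 37 degrees C, then given compounds for 48 h. Viability was read as CellTiter-Glo luminescence. Primary runs used MIPE at 11 points (0.78 nM-46 µM) and NPC at 8 points (0.59 nM-46 µM); follow-ups used 11 points.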", "units": {"activity change, negative = cytotoxic": "%"}, "values": [{"compound": "O=C(OCc1ccccc1)c1ccc(O)cc1", "activity change, negative = cytotoxic": 4.55}, {"compound": "O=C(O)CCC(=O)c1ccc(-c2ccccc2)cc1", "activity change, negative = cytotoxic": 5.74}, {"compound": "Nc1ccc(N=Nc2ccccc2)c(N)n1", "activity change, negative = cytotoxic": 4.51}, {"compound": "Oc1ccc(/C=C/c2cc(O)cc(O)c2)cc1", "activity change, negative = cytotoxic": 13.1}, {"compound": "CC(=O)Oc1cccc2c1C(=O)c1c(OC(C)=O)cc(C(=O)O)cc1C2=O", "activity change, negative = cytotoxic": -17.3}]}]}
